PubChem BioAssay (NCI)
The panel holds about 83,000 compounds, 20% with a hit somewhere; the sample as a whole holds those more often.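 Cell lines were cultured in 96-well plates, exposed to a single compound concentration, and assessed for percent growth 48 hours later.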 Unmarked numbers belong to inactive results. The source made the active and inactive calls. Rule for the calls: active = growth percent below 10; inactive = the rest.

What follows are molecules tested on HL-60(TB) leukemia (assay: NCI-60 one-dose screen, 48 h (100 = growth as untreated, 0 = no growth, -100 = all killed)). Settings: 10 µM unless noted.

SMILES | growth
C=CC(O)CCC (configuration not stated) | 88.3%
Cc1cc2c(c(C)c1Cl)C(=O)/C(=C/c1cccc([N+](=O)[O-])c1)O2 | 98.8%
C=CCOc1ccc2c(c1)CC[C@@H]1[C@@H]2CC[C@]2(C)C(=O)/C(=N/O)C[C@@H]12 | -28.4% (active)
COc1ccc(-c2nn(-c3cccc(Cl)c3)cc2-c2cc(-c3ccccc3)[nH]c(=O)c2C#N)cc1 | 111%
C[C@H]1[C@H](C)CC[C@]2(C(=O)NCC#CCN3CCN(C)CC3)CC[C@]3(C)C(=CC[C@@H]4[C@@]5(C)Cc6c([nH]c7ccccc67)C(C)(C)[C@@H]5CC[C@]43C)[C@H]12 | 63.9%
COc1ccc(/C(=C/c2cc(OC)c(OC)c(OC)c2)[N+](=O)[O-])cc1 | -26.4% (active)
COC1OCC(O)C(O)C1O (configuration not stated) | 102%
COc1ccc(-c2nn(-c3ccc(NC(=O)c4ccc(Cl)c(C(F)(F)F)c4)cc3)cc2-c2ccncc2)cc1Cl | 2.89% (active)
Cc1ncc(C(=O)Nc2ccc(CN3CCN(C)CC3)c(C(F)(F)F)c2)cc1C#Cc1c(N)ncc2ccccc12 | -51.1% (active)
CN1C(=O)N(C)C2C1NN=c1s/c(=C\c3ccc(C(F)(F)F)cc3)c(=O)n12 (configuration not stated) | -6.25% (active)
C=CC(=O)N1CCN(c2cccc(Oc3nccc(Nc4nnc(-c5ccc(Br)cc5)s4)n3)c2)CC1 | 51.1%
COc1ccc(-c2nc3ccc(C)cc3c3c2c(=O)n(C)c(=O)n3C)cc1OC | 98.1%
O=C(COc1cccc(/C=C2\CSc3ccc(Cl)cc3C2=O)c1)c1ccc(Cl)cc1 | 79.2%
O=C(Oc1ccccc1Cl)c1ccc(Cl)cc1Cl | 106%
Cc1cc2oc(/C=C/c3ccccc3)cc(=O)c2c(C)c1Cl | 80.8%
NC(=O)c1c(NC(=O)c2cccs2)sc2c1CCC(=O)C2 | 2.73% (active)
COC(=O)[C@]12CC[C@@H](C)[C@H](C)[C@@H]1C1=CC[C@@H]3[C@@]4(C)C=C(O)C(=O)C(C)=C4CC[C@@]3(C)[C@]1(C)CC2 | 4.09% (active)
COc1ccc(C2C(C#N)=C(N)Oc3c2sc2c(F)cccc32)cc1 (configuration not stated) | -29% (active)
Nc1ccc(NC(=O)c2ccccc2)c2c1C(=O)c1ccccc1C2=O | 135%

SMILES | growth
N#Cc1c(-c2ccc(F)cc2)cc(-c2cccc(Cl)c2)[nH]c1=O | 84.9%
Cc1c2cnccc2c(C)c2c1oc1ccccc12 | 61.8%
COc1ccc(-c2cc(-c3ccc(Nc4nc(Nc5ccccc5)nc(Nc5ccc(Cl)cc5)n4)cc3)nc(N)n2)cc1 | 101%
COc1ccc(C(=O)/C=C/c2cccc(Nc3ccnc4cc(Cl)ccc34)c2)cc1 | 51.7%
O=C(Cn1cc(COc2ncnc3c2cnn3-c2ccccc2)nn1)Nc1cccc2ccccc12 | 101%
COc1ccc(Cc2nnc(Nc3nc4ccccc4s3)s2)cc1 | -32.7% (active)
CC1CN(C2CCCCC2)C(=O)NC1=O (configuration not stated) | 75.8%
O=C(CCc1nnc2sc(-c3ccc(Cl)cc3Cl)nn12)c1nc2ncccc2[nH]1 | 3.13% (active)
CCn1c(SCCc2ccccc2)nnc1-c1nn(-c2ccc(Cl)cc2Cl)c(-c2ccc(Cl)cc2)c1C | 67.8%
O=c1c2cc(F)ccc2sc2c(NCCN3CCOCC3)nc3ccccc3c12 | 65.3%
N#C/C(=C/c1ccc(O)c([N+](=O)[O-])c1)c1nc(-c2ccc([N+](=O)[O-])cc2)cs1 | 26.5%
CCOC(=O)CC(=O)OC | 97%
CC(C)(C)c1cc(C[P+](c2ccccc2)(c2ccccc2)c2ccccc2)cc(C(C)(C)C)c1O | -45.3% (active)
CCOc1cc2ncc(C#N)c(Nc3ccc(OCc4cccc(F)c4)c(Cl)c3)c2cc1NC(=O)CCCCC1CCSS1 (configuration not stated) | 108%
CN(C)CCOc1ccc(/C(=C(/CCCCCCCCCC[P+](c2ccccc2)(c2ccccc2)c2ccccc2)c2ccccc2)c2ccccc2)cc1 | -62.1% (active)
COc1cnc2c(c1)C(=O)c1c-2n(CCCNC(C)C)c(=O)c2cc([N+](=O)[O-])ccc12 | -65% (active)
C#CCOC(=O)Nc1ccccc1 | 99.7%
O=C(N=Nc1c(O)[nH]c2ccccc12)c1cc(-c2ccccc2)on1 | 97.5%
